# Test results: PubChem BioAssay AID1159580 (chemical genetic matrix, 2015)
# Among all 5,500 compounds or so, about 2,000 (36%) were called active. Inconclusive results (about 18%) are left out. The list shows a part of the results. Unmarked numbers belong to inactive results. No stated cut-off is given here; in the data, active means normalized growth mostly below about 0.91 (no sharp cut-off); inconclusive means no clear call, values can overlap the other calls; inactive means mostly above about 0.92.
# Assay: chemical genetic growth profiling, strain panel (AID 1159580);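 further: tested at 20 µM; growth read once vehicle control cultures reached saturation at 30 °C; 1 = growth at the plate median or of vehicle wells; lower values mean less growth of the strain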
# Details: growth OD
# [1] = S. cerevisiae deletion strains, locus YAL013W, strain DEP1, active compounds read low
# [2] = S. cerevisiae deletion strains, locus YBR229C, strain ROT2, active compounds read low
# [3] = S. cerevisiae deletion strains, locus YCL061C, strain MRC1, active compounds read low
# [4] = S. cerevisiae deletion strains, locus YDL101C, strain DUN1, active compounds read low
# [5] = S. cerevisiae deletion strains, locus YDR150W, strain NUM1, active compounds read low
# [6] = S. cerevisiae deletion strains, locus YEL061C, strain CIN8, active compounds read low
# [7] = S. cerevisiae deletion strains, locus YGR078C, strain PAC10, active compounds read low
# [8] = S. cerevisiae deletion strains, locus YHR030C, strain SLT2, active compounds read low
# [9] = S. cerevisiae deletion strains, locus YHR087W, strain rtc3, active compounds read low
# [10] = S. cerevisiae deletion strains, locus YJR043C, strain POL32, active compounds read low
# [11] = S. cerevisiae deletion strains, locus YJR075W, strain HOC1, active compounds read low
# [12] = S. cerevisiae deletion strains, locus YLR039C, strain RIC1, active compounds read low
# [13] = S. cerevisiae deletion strains, locus YLR058C, strain SHM2 (second series), active compounds read low
# [14] = S. cerevisiae deletion strains, locus YLR085C, strain ARP6, active compounds read low
# [15] = S. cerevisiae deletion strains, locus YLR262C, strain YPT6, active compounds read low
# [16] = S. cerevisiae deletion strains, locus YML094W, strain GIM5, active compounds read low
# [17] = S. cerevisiae deletion strains, locus YMR219W, strain ESC1, active compounds read low
# [18] = S. cerevisiae deletion strains, locus YNL128W, strain TEP1, active compounds read low
# [19] = S. cerevisiae deletion strains, locus YNL153C, strain GIM3, active compounds read low
# [20] = S. cerevisiae deletion strains, locus YNL298W, strain CLA4 (second series), active compounds read low
# [21] = S. cerevisiae deletion strains, locus YNL322C, strain KRE1, active compounds read low
# [22] = S. cerevisiae deletion strains, locus YNR030W, strain Alg12, active compounds read low
# [23] = S. cerevisiae deletion strains, locus YPL055C, strain LGE1, active compounds read low
# [24] = S. cerevisiae deletion strains, locus YPL241C, strain CIN2, active compounds read low
# [25] = S. cerevisiae deletion strains, locus YPR135W, strain CTF4, active compounds read low
# [26] = S. cerevisiae strains, strain wild type, active compounds read low
# [27] = S. cerevisiae deletion strains, locus YMR263W, strain SAP30, active compounds read low
smiles,measurement,setting,value
O=C(CSCc1c(F)cccc1Cl)Nc1ccc(F)c(Cl)c1,normalized growth,[1],0.883 (active)
same,normalized growth,[2],0.834 (active)
same,normalized growth,[3],0.869 (active)
same,normalized growth,[4],0.956
same,normalized growth,[5],0.83
same,normalized growth,[6],0.881 (active)
same,normalized growth,[7],0.872 (active)
same,normalized growth,"S. cerevisiae deletion strains, locus YGR229C, strain SMI1, active compounds read low",0.913 (active)
same,normalized growth,[8],0.194 (active)
same,normalized growth,[9],0.811 (active)
same,normalized growth,"S. cerevisiae deletion strains, locus YJL187C, strain SWE1, active compounds read low",0.875 (active)
same,normalized growth,[10],0.909 (active)
same,normalized growth,[11],0.794 (active)
same,normalized growth,"S. cerevisiae deletion strains, locus YKL190W, strain CNB1, active compounds read low",0.802 (active)
same,normalized growth,[12],0.607 (active)
same,normalized growth,[13],0.908 (active)
same,normalized growth,[14],0.561 (active)
same,normalized growth,[15],0.595 (active)
same,normalized growth,[16],0.826 (active)
same,normalized growth,[17],0.891 (active)
same,normalized growth,[18],0.928
same,normalized growth,[19],0.935
same,normalized growth,[20],0.773 (active)
same,normalized growth,[21],0.946
same,normalized growth,[22],0.752 (active)
same,normalized growth,"S. cerevisiae deletion strains, locus YOL006C, strain TOP1, active compounds read low",0.953
same,normalized growth,[23],0.75 (active)
same,normalized growth,[24],0.781 (active)
same,normalized growth,[25],0.441 (active)
same,normalized growth,[26],0.87 (active)
O=C(CSCc1c(F)cccc1Cl)NC1Cc2ccccc2C1,normalized growth,[1],0.984
same,normalized growth,[2],0.973
same,normalized growth,[4],0.995
same,normalized growth,[5],0.959
same,normalized growth,[6],0.949
same,normalized growth,[7],0.978
same,normalized growth,[8],0.776
same,normalized growth,[9],0.962
same,normalized growth,[10],0.991
same,normalized growth,[11],0.944
same,normalized growth,[12],0.925
same,normalized growth,[13],0.973
same,normalized growth,[14],0.906
same,normalized growth,[15],0.964
same,normalized growth,[16],0.956
same,normalized growth,[17],0.97
same,normalized growth,[27],0.991
same,normalized growth,"S. cerevisiae deletion strains, locus YMR307W, strain GAS1, active compounds read low",0.628 (active)
same,normalized growth,[18],0.988
same,normalized growth,[19],0.977
same,normalized growth,[20],0.944
same,normalized growth,[21],0.973
same,normalized growth,[22],0.943
same,normalized growth,[23],0.944
same,normalized growth,[24],0.938
same,normalized growth,[25],0.76
Cn1c(CSCC(=O)Nc2ccccc2)n[nH]c1=S,normalized growth,[1],1.01
same,normalized growth,[2],1.01
same,normalized growth,[3],1.02
same,normalized growth,[4],1.02
same,normalized growth,[5],1.02
same,normalized growth,[6],1
same,normalized growth,[7],0.999
same,normalized growth,[8],1.09
same,normalized growth,[9],1.01
same,normalized growth,[10],1.02
same,normalized growth,[11],0.991
same,normalized growth,[12],1
same,normalized growth,[13],1
same,normalized growth,[14],0.966
same,normalized growth,[15],1.01
same,normalized growth,[16],0.994
same,normalized growth,[17],0.993
same,normalized growth,[27],1.02
same,normalized growth,[18],0.994
same,normalized growth,[19],1.02
same,normalized growth,[20],1.03
same,normalized growth,[21],0.99
same,normalized growth,[22],1
same,normalized growth,[23],1.03
same,normalized growth,[24],1
same,normalized growth,[25],1.07
same,normalized growth,[26],0.981
